Reference: PubChem BioAssay (EPA / NIEHS)
Where “and” joins values, the source holds several entries; their conditions need not be identical. Equal entries are not always repeated. A structure can be active in one record and inactive in another. Calls of active or inactive are those of the source. Rule for the calls: active = hit-call score of the fitted dose curve at least 0.9, where 1 is the maximum; inactive = score below 0.9.

Columns and labels:
[1] = APR_HepG2_MitoMembPot_72hr: Apredica 72-hour HepG2 Assay for Mitochondrial Membrane Potential (AID 2282917); settings: imaging, actives raise or lower the signal
Method in brief: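 HepG2 cells exposed 72 h to compounds at 0.39–200 uM (0.5% v/v DMSO, duplicates); MitoTracker Red CMXRos 250 nM loaded 30 min before 3.7% formaldehyde fixation, imaged by HCS fluorescence. Bidirectional fit versus DMSO.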

[2] = APR_HepG2_MitoticArrest_72hr: Apredica 72-hour HepG2 Assay for Mitotic Arrest (AID 2282918); settings: high-content imaging, actives raise or lower the signal
Method in brief: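 HepG2, 72 hr exposure, 0.39–200 uM in duplicate, 0.5% v/v DMSO final. Formaldehyde-fixed, Triton-permeabilized, anti-phospho-histone H3/FITC plus Hoechst. ArrayScan imaging at 20x; curves fit bidirectionally against DMSO baseline.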

[3] = APR_HepG2_MicrotubuleCSK_72hr: Apredica 72-hour HepG2 Assay for Microtubule CSK Stabilty (AID 2282919); settings: HepG2 microtubule cytoskeleton, high-content imaging, actives raise or lower the signal
Method in brief: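 HepG2 human liver cells were dosed for 72 h at ten concentrations from 0.39 to 200 uM in duplicate (0.5% v/v DMSO final). Fixed, permeabilized cells were immunostained for alpha-tubulin (Cy5) with a Hoechst counterstain and imaged at 20x.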

[4] = APR_HepG2_P-H2AX_24hr: Apredica 24-hour HepG2 Assay for H2AX Phosphorylation (AID 2282920); settings: high-content imaging, actives raise or lower the signal
Method in brief: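 HCS fluorescence imaging of phospho-H2A.x immunostain (with Hoechst 33342 nuclear counterstain) in HepG2 after 24 hr compound exposure; 10 concentrations, 0.39–200 uM, duplicate wells, 0.5% v/v DMSO. Gain or loss of signal fitted relative to DMSO baseline.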

[5] = APR_HepG2_StressKinase_72hr: Apredica 72-hour HepG2 Assay for Stress Kinase (AID 2282921); settings: HepG2 stress kinase (phospho-c-Jun) imaging, actives raise or lower the signal
Method in brief: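 HepG2 cells treated 72 hr with 0.39–200 uM compound, 0.5% v/v DMSO, duplicate wells. After formaldehyde fixation and Triton permeabilization, stained with anti-phospho-c-Jun (1:500) and Cy3 secondary, imaged at 20x. Fitted in both directions against DMSO.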

[6] = APR_HepG2_StressKinase_24hr: Apredica 24-hour HepG2 Assay for Stress Kinase (AID 2282922); settings: HepG2 stress kinase (phospho-c-Jun) imaging, actives raise or lower the signal
Method in brief: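 HepG2 cells exposed 24 hr to compound at 0.39–200 uM (10 concentrations, duplicate), 0.5% v/v DMSO final. Fixed in 3.7% formaldehyde, permeabilized with Triton X-100, immunolabeled for phospho-c-Jun with Hoechst 33342; HCS fluorescence imaging, bidirectional fit versus DMSO.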

[7] = APR_HepG2_p53Act_72hr: Apredica 72-hour HepG2 Assay for p53 Activation (AID 2282923); settings: high-content imaging, actives raise or lower the signal;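 note: average cellular p53 protein immunofluorescence intensity in HepG2 cells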
Method in brief: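 HepG2 cells exposed 72 h to 0.39–200 uM in 0.5% DMSO, duplicates. Fixed, permeabilized cells immunostained for p53 (Cy5) with Hoechst; imaged at 20x, fluorescence analyzed bidirectionally against DMSO.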

[8] = APR_HepG2_MitoMass_72hr: Apredica 72-hour HepG2 Assay for Mitochondrial Mass (AID 2282924); settings: high-content imaging, actives raise or lower the signal;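 note: MitoTracker Red CMXRos stain intensity per cell imaged as mitochondrial mass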
Method in brief: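 HepG2 cells were exposed for 72 hr to compounds at 0.39–200 uM (ten concentrations, duplicate, 0.5% v/v DMSO final). Live cells were stained with 250 nM MitoTracker Red CMXRos for 30 min, then fixed in 3.7% formaldehyde and imaged by HCS fluorescence.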

[9] = APR_HepG2_NuclearSize_72hr: Apredica 72-hour HepG2 Assay for Nuclear Size (AID 2282925); settings: high-content imaging, actives raise or lower the signal
Method in brief: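 HepG2 cells were exposed to compounds at ten concentrations from 0.39 to 200 uM (duplicate, 0.5% DMSO final) for 72 hr. After fixation in 3.7% formaldehyde, nuclei were stained with Hoechst 33342 (2 ug/mL) and imaged at 20x.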

[10] = ATG_CRE_CIS: Attagene CIS-FACTORIAL HepG2 Assay for human cAMP Responsive Element (CRE) binding protein 3 (AID 2282926); settings: HepG2 CRE cis-reporter, Attagene multiplexed mRNA; actives raise or lower the signal
Method in brief: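 Endogenous CRE-binding activity in HepG2 is reported through a cis-regulated transfected reporter. Following a day of exposure, mRNA levels are determined by reverse transcription PCR and fluorescent fragment analysis; fits run in both directions versus DMSO.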

[11] = target: CCAAT/enhancer-binding protein beta (Homo sapiens) (UniProt P17676); assay: ATG_C_EBP_CIS: Attagene CIS-FACTORIAL HepG2 Assay for human CCAAT/Enhancer Binding Protein (C/EBP) beta (AID 2282927); settings: HepG2 Attagene cis-factorial transcription factor reporter; actives raise or lower the signal
Method in brief: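 Following a 24 h incubation with test chemical, transfected HepG2 cells yielded RNA whose reporter transcripts were quantified by RT-PCR and fluorescent capillary electrophoresis, with DMSO serving as baseline for bidirectional fitting.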

[12] = ATG_CMV_CIS: Attagene CIS-FACTORIAL HepG2 Assay for human CMV (Internal Marker) (AID 2282928); settings: HepG2 CMV promoter reporter, transcription factor profiling; actives raise or lower the signal;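 note: endpoint acts as a background internal control marker rather than a target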
Method in brief: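 CMV internal-marker background readout in transiently transfected HepG2 cells bearing cis-regulated reporter units. Reporter mRNA is measured 24 h after dosing by RT-PCR and capillary electrophoresis, with bidirectional fitting against DMSO.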

[13] = ATG_DR4_LXR_CIS: Attagene CIS-FACTORIAL HepG2 Assay for human Liver X Receptor (LXR), DR4 submotif (AID 2282929); settings: HepG2 Attagene DR4 cis-reporter, mRNA transcription; actives raise or lower the signal
Method in brief: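 Readout: reporter transcript fluorescence after RT-PCR and capillary electrophoresis, fitted bidirectionally against DMSO controls. Human HepG2 liver cells carried transiently transfected multiplexed reporter constructs; endogenous transcription factor activity measured 24 h post-dosing.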

[14] = ATG_AP_1_CIS: Attagene CIS-FACTORIAL HepG2 Assay for human Activator Protein 1 (AP-1) (AID 2282931); settings: HepG2 Attagene cis-factorial AP-1 reporter mRNA; actives raise or lower the signal
Method in brief: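 Reporter transcripts were measured 24 h after dosing by RT-PCR and capillary electrophoresis of fluorescent fragments. Cells: HepG2 carrying transfected cis-regulated reporter constructs reading endogenous factor activity. Gain or loss fitted against DMSO.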

[15] = ATG_AP_2_CIS: Attagene CIS-FACTORIAL HepG2 Assay for human Activator Protein 2 (AP-2) (AID 2282932); settings: HepG2 AP-2 cis-reporter, Attagene transcription factor profiling; actives raise or lower the signal
Method in brief: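 Bidirectional curve fitting against DMSO was applied to reporter mRNA signals from HepG2 cells 24 h after dosing. Cis-promoter reporter units, transiently transfected, were read by RT-PCR plus capillary electrophoresis.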

[16] = ATG_BRE_CIS: Attagene CIS-FACTORIAL HepG2 Assay for human Bone Morphogenetic Protein (BMP) Response Element (BRE) (AID 2282933); settings: HepG2 BMP response element reporter, Attagene transcription factor profiling; actives raise or lower the signal
Method in brief: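 A HepG2 multiplex reporter system measured inducible reporter mRNA 24 h post-dosing. Detection: RT-PCR, 6-FAM primer extension, HpaI digestion, capillary electrophoresis. Activity fitted bidirectionally relative to DMSO.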

[17] = target: Retinoic acid receptor alpha (Homo sapiens) (UniProt P10276); assay: ATG_DR5_RAR_CIS: Attagene CIS-FACTORIAL HepG2 Assay for human Retinoic Acid Receptor Alpha (RARE), DR5 submotif (AID 2282934); settings: HepG2 Attagene cis-factorial RARE DR5 reporter, mRNA; actives raise or lower the signal;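 for AC50: reporter responds to endogenous RAR alpha beta and gamma in HepG2 not RARA alone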
Method in brief: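 Endpoint fitted in both directions relative to DMSO as negative control. It reflects DR5 cis-element reporter mRNA induction in transiently transfected HepG2 cells, measured 24 h after dosing through RT-PCR and fluorescent capillary electrophoresis.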

[18] = target: Transcription factor E2F1 (Homo sapiens) (UniProt Q01094); assay: ATG_E2F_CIS: Attagene CIS-FACTORIAL HepG2 Assay for human E2F Transcription Factor 1 (AID 2282935); settings: HepG2 Attagene cis-reporter, E2F reporter RNA transcripts; actives raise or lower the signal
Method in brief: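 Multiplexed cis-reporter assay: HepG2, transient transfection, 24 h dosing, mRNA quantitation by labeled RT-PCR and CE.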

[19] = target: Aryl hydrocarbon receptor (Homo sapiens) (UniProt P35869); assay: ATG_Ahr_CIS: Attagene CIS-FACTORIAL HepG2 Assay for human Aryl Hydrocarbon Receptor (Ahr) (AID 2282930); settings: HepG2 AhR cis-factorial reporter transcription; actives raise or lower the signal
Method in brief: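 Values derive from bidirectional fitting against DMSO negative control. Underlying signal: cis-element reporter mRNA in transiently transfected HepG2, harvested 24 h post-dose and measured by RT-PCR plus capillary electrophoresis.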

Measured: AC50

Chain of Aryl hydrocarbon receptor (Homo sapiens) (P35869 whole entry, looked up): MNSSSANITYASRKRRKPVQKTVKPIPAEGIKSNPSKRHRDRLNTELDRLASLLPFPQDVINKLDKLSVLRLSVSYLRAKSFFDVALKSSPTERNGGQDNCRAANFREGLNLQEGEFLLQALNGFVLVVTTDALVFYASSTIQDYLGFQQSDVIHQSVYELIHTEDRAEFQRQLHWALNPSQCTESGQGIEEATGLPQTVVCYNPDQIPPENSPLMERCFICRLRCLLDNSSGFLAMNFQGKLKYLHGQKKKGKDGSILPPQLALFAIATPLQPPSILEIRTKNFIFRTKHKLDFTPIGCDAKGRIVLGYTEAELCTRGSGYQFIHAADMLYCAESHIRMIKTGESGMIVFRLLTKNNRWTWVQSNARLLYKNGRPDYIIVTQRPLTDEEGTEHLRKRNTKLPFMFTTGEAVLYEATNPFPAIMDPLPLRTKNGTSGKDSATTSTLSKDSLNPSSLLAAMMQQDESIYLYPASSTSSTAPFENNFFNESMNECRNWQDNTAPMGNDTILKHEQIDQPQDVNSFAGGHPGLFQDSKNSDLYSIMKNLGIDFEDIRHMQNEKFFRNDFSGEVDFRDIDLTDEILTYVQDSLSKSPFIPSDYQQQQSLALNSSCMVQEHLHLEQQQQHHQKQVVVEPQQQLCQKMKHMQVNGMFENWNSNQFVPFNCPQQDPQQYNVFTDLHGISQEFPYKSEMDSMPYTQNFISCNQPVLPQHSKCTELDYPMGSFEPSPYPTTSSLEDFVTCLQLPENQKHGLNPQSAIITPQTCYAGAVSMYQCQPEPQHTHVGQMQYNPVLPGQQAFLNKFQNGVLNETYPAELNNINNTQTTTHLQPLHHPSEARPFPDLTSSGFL
Chain of CCAAT/enhancer-binding protein beta (Homo sapiens) (P17676 whole entry, looked up): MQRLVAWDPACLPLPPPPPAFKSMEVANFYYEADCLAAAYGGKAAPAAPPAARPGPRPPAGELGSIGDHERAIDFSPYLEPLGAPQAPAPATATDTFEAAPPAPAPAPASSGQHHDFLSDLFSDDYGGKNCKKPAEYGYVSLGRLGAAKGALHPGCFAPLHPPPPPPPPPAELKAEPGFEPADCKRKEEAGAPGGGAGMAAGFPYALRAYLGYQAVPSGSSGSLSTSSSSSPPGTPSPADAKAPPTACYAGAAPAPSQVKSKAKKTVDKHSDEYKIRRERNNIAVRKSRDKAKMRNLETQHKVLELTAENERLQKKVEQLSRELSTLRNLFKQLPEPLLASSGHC
Chain of Retinoic acid receptor alpha (Homo sapiens) (P10276 whole entry, looked up): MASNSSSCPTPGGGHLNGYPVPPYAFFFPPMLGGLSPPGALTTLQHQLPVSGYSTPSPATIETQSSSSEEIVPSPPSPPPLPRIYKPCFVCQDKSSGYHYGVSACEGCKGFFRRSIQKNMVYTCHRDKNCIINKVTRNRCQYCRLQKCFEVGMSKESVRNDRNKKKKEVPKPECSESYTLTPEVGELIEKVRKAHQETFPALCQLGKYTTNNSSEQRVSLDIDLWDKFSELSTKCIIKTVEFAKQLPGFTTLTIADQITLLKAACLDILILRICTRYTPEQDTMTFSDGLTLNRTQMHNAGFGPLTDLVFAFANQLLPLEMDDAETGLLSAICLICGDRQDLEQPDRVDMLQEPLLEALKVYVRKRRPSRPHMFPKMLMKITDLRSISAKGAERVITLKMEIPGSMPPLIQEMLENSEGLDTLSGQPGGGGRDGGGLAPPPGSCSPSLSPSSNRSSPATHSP
Chain of Transcription factor E2F1 (Homo sapiens) (Q01094 whole entry, looked up): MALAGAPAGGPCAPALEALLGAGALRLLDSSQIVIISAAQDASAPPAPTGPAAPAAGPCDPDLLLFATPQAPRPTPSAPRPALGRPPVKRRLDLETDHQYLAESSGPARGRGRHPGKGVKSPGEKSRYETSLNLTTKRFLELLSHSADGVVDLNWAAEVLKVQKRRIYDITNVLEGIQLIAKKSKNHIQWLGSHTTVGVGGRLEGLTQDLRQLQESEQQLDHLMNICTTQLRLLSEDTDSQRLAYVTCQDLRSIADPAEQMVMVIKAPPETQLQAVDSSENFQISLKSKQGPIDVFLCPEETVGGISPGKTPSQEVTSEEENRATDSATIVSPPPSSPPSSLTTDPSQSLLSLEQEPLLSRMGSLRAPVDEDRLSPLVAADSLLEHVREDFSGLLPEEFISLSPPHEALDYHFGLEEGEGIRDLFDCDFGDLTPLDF

NS(=O)(=O)C(F)(F)C(F)(F)C(F)(F)C(F)(F)C(F)(F)C(F)(F)C(F)(F)C(F)(F)F
inactive: [3] | [5] | [6] | [8] | [9] | [11] | [13] | [15] | [17] | [18]
active: [1] 102 µM | [2] 77.9 µM | [4] 100 µM | [7] 61.7 µM | [10] 44.3 µM and 40.2 µM and 32.2 µM | [11] 36.3 µM and 24.3 µM | [12] 40.4 µM and 227 µM and 21.6 µM | [13] 33.4 µM and 105 µM | [14] 29.9 µM and 262 µM and 17 µM | [16] 45.4 µM and 248 µM and 15.5 µM | [17] 40.4 µM and 29.7 µM

CCCCCCCCCC[N+](C)(C)CCCCCCCCCC
active: [1] 41.2 µM | [2] 3.61 µM | [3] 15.6 µM | [4] 6.27 µM | [7] 3.25 µM | [8] 3.13 µM | [12] 179 µM | [13] 6.09 µM | [14] 192 µM | [15] 100 µM
inactive: [5] | [6] | [9] | [10] | [11] | [19] | [16] | [17] | [18]

C[C@]12CCC(=O)C=C1CC[C@@H]1[C@@H]2CC[C@@]2(C)[C@H]1CC[C@]2(C)O
inactive: [1] | [2] | [3] | [4] | [5] | [6] | [7] | [8] | [9] | [10] | [11] | [12] | [13] | [19] | [14] | [15] | [16] | [17] | [18]
active: [13] 163 µM | [14] 114 µM | [15] 33.9 µM | [16] 91.5 µM and 64 µM

Oc1c(Cl)c(Cl)c(Cl)c(Cl)c1Cl
active: [10] 19.3 µM and 10.2 µM | [11] 13.7 µM | [12] 28.7 µM and 8.37 µM and 39.7 µM | [13] 31.6 µM and 34.8 µM | [19] 14 µM and 6.01 µM and 874 nM | [14] 13.7 µM and 3.6 µM | [15] 26.1 µM | [16] 13.6 µM and 18.2 µM and 31.3 µM | [17] 14.1 µM
inactive: [1] | [2] | [3] | [4] | [5] | [6] | [7] | [8] | [9] | [10] | [11] | [13] | [14] | [15] | [17] | [18]

Cc1cc2c3c(c1)C(c1ccccc1)=N[C@@H](NC(=O)c1ccncc1)C(=O)N3CC2
active: [10] 100 µM | [12] 100 µM | [13] 161 µM
inactive: all other assays above
